Experimental data reported in paper PMC12670160, “A drug-repurposing screen of FDA- and EMA-approved drugs identifies two NF-κB inhibitors active against eumycetoma” (Journal of Antimicrobial Chemotherapy, 2025).
Structures can show the parent of a compound that is named as a salt. Where two headings read alike, the source gives them in different places. In all, about 5,300 compounds went through this assay and about 130 (2.5%) showed an effect of 50% or more. The list comes from a sample in which strong results are over-represented; it also holds similar structures and randomly drawn compounds.

Test system: M. mycetomatis strain mm55
Conditions: primary screen, metabolic activity vs growth control, 96 h, 2 µM, inhibitor
[1] = Madurella mycetomatis metabolic activity at 2µM (%)

| Structure (SMILES) | % viability [%] | % viability [1] [%] |
| --- | --- | --- |
| NC(=O)c1nc[nH]c1O [ONC0003682, 5hydroxy1himidazole4carboxamide] | 60.3 |  |
| Cc1cn([C@H]2O[C@@H](CO)[C@H](O)[C@@H]2F)c(=O)[nH]c1=O [ONC0004549, clevudine levovir] | 61.35 |  |
| O=c1[nH]c(=O)n([C@H]2C[C@H](O)[C@@H](CO)O2)cc1F [ONC0002845, floxuridine] | 24.01 |  |
| O=C(NCCN1CCC2(CC1)C(=O)NCN2c1cccc(F)c1)c1ccc(F)c(F)c1 [ONC0004390, ml298] | 135.4 |  |
| CCS(=O)(=O)N(C)[C@H]1c2cc(C#N)ccc2OC(C)(C)[C@@H]1O [ONC0002693, chromanol293b3r4s] | 103.9 |  |
| COc1ccc(/C=C/CCCCOc2ccc(C(=O)c3cccc(C(=O)O)c3)cc2CCC(=O)O)cc1 [ONC0003815, ly223982] | 21.75 |  |
| NC[C@H]1O[C@H](O[C@H]2[C@H](O[C@@H]3O[C@H](CO)[C@@H](O)[C@H]3O)[C@@H](O)[C@H](N)C[C@@H]2N)[C@H](N)[C@@H](O)[C@@H]1O [ONC0001104, ribostamycin sulfate] | 39.68 |  |
| CCC(=O)O[C@@H]1CC(=O)O[C@H](C)C/C=C/C=C/[C@H](OC(C)=O)[C@H](C)C[C@H](CC=O)[C@H](O[C@@H]2O[C@H](C)[C@@H](O[C@H]3C[C@@](C)(OC(C)=O)[C@@H](OC(=O)CC)[C@H](C)O3)[C@H](N(C)C)[C@H]2O)[C@H]1OC [ONC0000277, midecamycin acetate] | 81.75 |  |
| OCC(O)COc1ccc(Cl)cc1 (stereo not drawn) [ONC0002159, chlorphenesin] | 67.41 |  |
| NC[C@H]1O[C@H](O[C@H]2C(O[C@@H]3O[C@H](CO)[C@@H](O)[C@H]3O)[C@@H](O)[C@H](N)C[C@@H]2N)[C@H](N)[C@@H](O)[C@@H]1O (some centres unmarked) [ONC0002301, ribostamycin sulfate] | 111.7 |  |
| COc1ccc(Nc2nccc(NCCO)n2)cc1 [ONC0000720, cardiogenolc] | 79.31 |  |
| Nc1ncn([C@H]2C[C@H](O)[C@@H](CO)O2)c(=O)n1 [ONC0003115, decitabine] | 79.17 |  |
| Cc1ccnc(NC(=O)C(C)c2cccc(C(=O)c3ccccc3)c2)c1 (centres unmarked) [ONC0003716, piketoprofen] | 97.11 |  |
| COc1cccc2c1C(=O)c1c(O)c3c(c(O)c1C2=O)C[C@@](O)(C(C)=O)C[C@@H]3O[C@H]1C[C@H](N)[C@H](O)[C@H](C)O1 [ONC0001686, daunorubicin] | 72.25 |  |
| NC(=O)c1cc[n+](CC2=C(C(=O)O)N3C(=O)[C@@H](NC(=O)Cc4cccs4)[C@H]3SC2)cc1 [ONC0005624, cefalonium] | 95.75 |  |
| OC[C@H]1O[C@H](O[C@H]2O[C@H](CO)[C@@H](O)[C@H](O)[C@H]2O)[C@H](O)[C@@H](O)[C@@H]1O [ONC0003487, trehalose] | 42.59 |  |
| O=C(O)/C=C\c1c[nH]cn1 [ONC0002668, cisurocanic acid] | 45.73 |  |
| CCCN1C[C@@H](NS(=O)(=O)N(CC)CC)C[C@@H]2Cc3c(O)cccc3C[C@H]21 [ONC0000942, quinagolide hydrochloride] | 65.37 |  |

| Structure (SMILES) | % viability [%] | % viability [1] [%] |
| --- | --- | --- |
| CCCC[C@H](C)C[C@H](O)/C=C/[C@H]1[C@H](O)CC(=O)[C@@H]1CCCC/C=C/C(=O)O [ONC0005482, limaprost] | 96.34 |  |
| C[N+]1(C)CCC(=C(c2ccccc2)c2ccccc2)CC1 [ONC0004508, diphemanil methylsulfate] | 48.99 |  |
| CC(C)N[C@@H]1CCn2c(=O)[nH]c3cccc(c32)[C@H]1O [ONC0001941, zilpaterolhcl] | 67.69 |  |
| CO[C@H]1CC[C@H](N(c2cc(C3=CCCCC3)sc2C(=O)O)C(=O)[C@H]2CC[C@H](C)CC2)CC1 [ONC0000943, vch916] | 78.62 |  |
| CC(=O)OCC(=O)[C@@]12OC(C)(C)O[C@@H]1CC1C3C[C@H](F)C4=CC(=O)C=C[C@]4(C)[C@@]3(F)[C@@H](O)C[C@@]12C (some centres unmarked) [ONC0000518, fluocinonide] | 69.32 |  |
| CN1CCN(C(=O)CN[C@@H]2C[C@H]2c2ccc(OCc3ccccc3)cc2)CC1 [ONC0000424, rn1] | 85.6 |  |
| CCOC(=O)Nc1ccc(NCc2ccc(F)cc2)nc1N.O=C(O)/C=C\C(=O)O [ONC0001304, flupirtine maleate] | 68.53 |  |
| Cc1cn([C@@H]2C[C@@H](O)[C@H](CO)O2)c(=O)[nH]c1=O [ONC0004416, telbivudine sebivo tyzeka] | 98.41 |  |
| NC1=N[C@H]2[C@H](CCCCC(=O)O)SC[C@H]2N1 [ONC0003635, 2iminobiotin] | 86.51 |  |
| Nc1nc(=O)n([C@H]2C[C@H](O)[C@@H](CO)O2)cc1F [ONC0004119, 5fluoro2deoxycytidine] | 7.324 |  |
| OC[C@H]1O[C@H](O[C@H]2[C@H](O)[C@@H](O)[C@H](O)O[C@@H]2CO)[C@H](O)[C@@H](O)[C@@H]1O [ONC0000327, dmaltose] | 54.64 |  |
| Cc1nc2cc(-n3ncc(C(=O)c4cc5ccccc5[nH]4)c3N)ccc2[nH]1 [ONC0004455, ch5183284 debio1347] | 110.2 |  |
| CC(C)=CCC/C(C)=C/CC/C(C)=C/CCC(O)OC/C=C(\C)CCC=C(C)C (stereo not drawn) [ONC0000430, geranylfarnesylacetate gefarnate] | 66.04 |  |
| C[C@]12C=CC(=O)C=C1CCC1C2[C@@H](O)C[C@@]2(C)C1CC[C@]2(O)C(=O)COP(=O)(O)O (some centres unmarked) [ONC0004116, prednisolone sodium phosphate] | 116.3 |  |
| CCCCCCCCCCCCOS(=O)(=O)O [ONC0002181, sodiumdodecylsulfate] |  | 96.71 |
| Cc1sc(C)c2c1CCC=C2c1cnc[nH]1 [ONC0000248, tcg1000] | 71.17 |  |
| O=C1OC2(c3cc(I)c(O)c(I)c3Oc3c2cc(I)c(O)c3I)c2c(Cl)c(Cl)c(Cl)c(Cl)c21 [ONC0002798, rose bengal sodium salt] |  | 83.07 |
